For test [1], the target named is Estrogen receptor (Homo sapiens) (UniProt P03372). Briefly: qHTS assay to identify small molecule antagonists of the estrogen receptor alpha (ER-alpha) signaling pathway using the BG1 cell line in the presence of 0.1 nM 17-beta-estradiol (AID 1259244). Also: nearly all actives have a fitted effect of over 50% in size. Also: potency is read from the fitted curve at half-maximal effect. The method, boiled down: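 After 5 days in hormone-depleted medium (charcoal-stripped serum, no phenol red), VM7Luc4E2 cells were seeded, incubated 24 h, then co-treated with compound and 0.1 nM (final) estradiol for 22 h before luminescence detection.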

Test [2] can be described thus: qHTS assay to identify small molecule HDAC inhibitors (AID 1259364). Also: nearly all actives have a fitted effect of over 45% in size. Also: potency is read from the fitted curve at half-maximal effect. The method, boiled down:
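Homogeneous cell-based luminescent assay of endogenous class I/II HDAC activity; HCT-116 cells, 2 h compound exposure, 30 min HDAC-Glo development at RT.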

Test [3] can be described thus: qHTS assay to identify small molecule HDAC inhibitors - cell viability counter screen (AID 1259365). Also: nearly all actives have a fitted effect of over 50% in size. Also: potency is read from the fitted curve at half-maximal effect. Put shortly:
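Cytotoxicity was gauged in wild-type HCT-116 cells after a brief 2hr treatment with DMSO-dissolved compounds at 37C and 5% CO2, using CellTiter-Glo luminescence developed for 30min at room temperature.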

A short description of test [4]: qHTS assay to identify small molecule agonists of the sonic hedgehog signaling (Shh) pathway - cell viability counter screen (AID 1259366). Also: nearly all actives have a fitted effect of over 50% in size. Also: potency is read from the fitted curve at half-maximal effect. Put shortly:
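Stable Gli1-Luc NIH/3T3 clone, 2,000 cells/well. Compound exposure 24hr at 37C. Read-out: CellTiter-Fluor fluorescence.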
(In qHTS, concentration-response curves come from the screen itself.)

A short description of test [5]: qHTS assay to identify small molecule antagonists of the sonic hedgehog signaling (Shh) pathway - cell viability counter screen (AID 1259367). Also: nearly all actives have a fitted effect of over 55% in size. Also: potency is read from the fitted curve at half-maximal effect. The method, boiled down: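 Using CellTiter-Fluor, viability of Gli1-Luc reporter 3T3 cells is read by fluorescence in the wells used for the Shh luciferase assay. Treatment lasts 23 hr with conditioned medium, then reagent 1 hr at 37C.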

The nature of test [6]: qHTS assay to identify small molecule agonists of the sonic hedgehog signaling (Shh) pathway (AID 1259368; calls by dose curve;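 also: NIH/3T3-derived 3T3Gli1-Luc cells carrying a stable Gli1-driven firefly luciferase reporter; series mostly up to about 92 µM; nearly all actives have a fitted effect of over 15% in size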). The method, boiled down: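 Steps: seed 3T3 Gli1-Luc cells, incubate 4 hr at 37 C, pin-transfer compounds in DMSO alongside a positive control, incubate 24 hr, add luciferase detection reagent, wait 30 min at room temperature, read luminescence.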
The nature of test [7]: qHTS assay to identify small molecule antagonists of the sonic hedgehog signaling (Shh) pathway (AID 1259369; calls by dose curve; also: nearly all actives have a fitted effect of over 45% in size; also: potency is read from the fitted curve at half-maximal effect). Put shortly: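 Inhibition of Shh signalling is measured as reduced Gli1-response-element firefly luciferase output in an NIH/3T3-derived stable reporter clone stimulated with conditioned medium for 24hr.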
Test [8] is described as follows: qHTS assay to identify small molecule phospholipidosis (PLD) inducers (AID 1259344; active = well fitted curve in the direction sought with a large enough effect; an effect the other way counts as inactive or inconclusive). The method, boiled down:
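Fluorescent phospholipid staining (LipidTOX Red) measured by automated microscopy in fixed HepG2 cells after 24 h treatment; nuclei counterstained with Hoechst 33342; amiodarone as reference inducer.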

Test [9] deals with Estrogen receptor beta (Homo sapiens) (UniProt Q92731). Briefly: qHTS assay to identify small molecule agonists of the estrogen receptor beta (ER-beta) signaling pathway (AID 1259377; active = well fitted activation curve with a large enough effect in the signal ratio in the repeat runs, not every such curve was filed as active; the % refers to the signal ratio). The method, boiled down:
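Measured by fluorescence intensity from a B/G FRET beta-lactamase substrate (2 h, room temperature) in ER-beta-UAS-bla HEK293T cells treated with DMSO-dissolved compounds for 16 hr at 37C and 5% CO2.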

Several values for one entry are separate records, joined by “and”; a condition that tells them apart may be missing. Identical values can stand only once. Inconclusive results are not listed. The source holds several records for some structures; these can differ, active in one and inactive in another. Activity calls are given as the source filed them. Unless noted, calls follow the shape of the dose curve; as a rule, active = well fitted curve in the direction sought with a large enough effect in the repeat runs; inconclusive = weak or mixed curves; inactive = no such curve, though single readings can be large; an effect the other way counts as inactive or inconclusive.

Sequence of Estrogen receptor beta (Homo sapiens) (Q92731 whole entry, looked up): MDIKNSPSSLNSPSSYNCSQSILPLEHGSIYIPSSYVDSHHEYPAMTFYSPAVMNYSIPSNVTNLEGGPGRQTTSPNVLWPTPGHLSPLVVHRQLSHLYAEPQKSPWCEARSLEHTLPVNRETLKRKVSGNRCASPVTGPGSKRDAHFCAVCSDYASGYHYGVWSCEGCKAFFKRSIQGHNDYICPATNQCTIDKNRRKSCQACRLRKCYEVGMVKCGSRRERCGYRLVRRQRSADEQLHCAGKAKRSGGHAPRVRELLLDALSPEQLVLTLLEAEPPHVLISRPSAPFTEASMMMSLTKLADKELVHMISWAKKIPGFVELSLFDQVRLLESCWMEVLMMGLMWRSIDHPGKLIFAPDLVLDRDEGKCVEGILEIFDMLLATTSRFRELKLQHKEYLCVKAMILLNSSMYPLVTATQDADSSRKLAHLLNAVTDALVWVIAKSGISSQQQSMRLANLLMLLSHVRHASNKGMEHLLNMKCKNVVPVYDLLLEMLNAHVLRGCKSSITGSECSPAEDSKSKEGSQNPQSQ
Sequence of Estrogen receptor (Homo sapiens) (P03372 whole entry, looked up): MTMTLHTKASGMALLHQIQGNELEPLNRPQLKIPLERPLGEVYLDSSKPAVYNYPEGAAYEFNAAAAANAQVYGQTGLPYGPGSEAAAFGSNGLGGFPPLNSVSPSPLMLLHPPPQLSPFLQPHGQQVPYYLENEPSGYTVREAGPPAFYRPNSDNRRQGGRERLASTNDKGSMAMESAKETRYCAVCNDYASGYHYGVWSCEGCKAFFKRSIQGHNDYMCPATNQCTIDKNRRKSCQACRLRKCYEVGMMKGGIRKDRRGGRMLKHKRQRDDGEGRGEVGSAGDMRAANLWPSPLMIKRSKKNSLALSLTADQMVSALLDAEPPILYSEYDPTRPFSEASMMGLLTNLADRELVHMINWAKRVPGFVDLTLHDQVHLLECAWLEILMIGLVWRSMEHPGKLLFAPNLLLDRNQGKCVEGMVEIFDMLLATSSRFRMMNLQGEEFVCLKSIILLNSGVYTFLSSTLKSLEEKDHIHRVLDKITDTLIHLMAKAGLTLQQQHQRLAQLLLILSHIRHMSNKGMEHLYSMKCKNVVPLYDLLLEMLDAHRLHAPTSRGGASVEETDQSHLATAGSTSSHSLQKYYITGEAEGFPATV

Consider `CC[C@@H](N)CO`, for which the Potency result in [1], in test [2], in test [3], in [4], in test [5] and in [6] was “inactive” each time.
For the molecule `CC(=O)CC(=O)Nc1ccc2[nH]c(=O)[nH]c2c1`, the Potency result in [1], in [2], in test [3], in test [4], in test [5] and in test [6] was “inactive” each time. Besides, the Potency entry in [7] is “inactive”.
In the case of `COc1nc(C)nc(Cl)c1NC1=NCCN1`, the Potency entry in [1], in [8], in test [2], in test [3], in test [4] and in test [5] was “inactive” throughout. In addition, the Potency entry in test [6] and in [7] was “inactive” in each case. Moreover, the call in test [9] was inactive.
Take `CCN1CCCC1CNC(=O)c1cc(S(=O)(=O)CC)c(N)cc1OC` (configuration not stated): the Potency result in test [1], in test [2], in [3], in test [4], in test [5] and in test [6] was “inactive” throughout. For the same molecule, the Potency entry in test [7] was “inactive”.
Turning to `CO[Si](OC)(OC)c1ccccc1`, the Potency entry in test [1], in test [2], in test [3], in [4], in test [5] and in test [6] was “inactive” in each case. In test [7], the Potency entry is “inactive”. The molecule was classed as inactive in test [9].
Consider `CCCOC(=O)c1cc(O)c(O)c(O)c1`, for which the Potency entry in [1], in test [2], in test [3], in test [5] and in test [6] was “inactive” throughout. For the same molecule, the values for the Potency in [4] and in test [7] were 43.1 µM (active) and 12.1 µM (active), respectively. The molecule was called inactive in test [9].
On to `CC(=O)CC(C)=O`, for which the Potency entry in test [1], in test [2], in test [3], in [4], in [5] and in test [6] was “inactive” in each case. Further, in [7], the Potency result was “inactive”.
Regarding `Oc1c(Cl)cc(Cl)cc1Sc1cc(Cl)cc(Cl)c1O`, the Potency was 12.2 µM (active) and 17.5 µM (active) and 15.4 µM (active) in test [1]; 27.4 µM (active) and inactive in test [5]. Further, the Potency entry in test [8], in [2], in [3], in test [4] and in test [6] was “inactive” in each case. The molecule was called inactive in [9].
With `CC(C)(C)c1cc(C(C)(C)C)c(O)c(C(C)(C)C)c1`, the Potency result in test [1], in test [2], in test [3], in [4], in test [5] and in [6] was “inactive” in each case. Moreover, the Potency result in test [7] is “inactive”. Also, the molecule was called inactive in [9].
`O=C(OCc1ccccc1)c1ccc(O)cc1`: the Potency entry in test [1], in [3], in [4] and in test [6] was “inactive” in each case. The Potency is 12.2 µM (active) and 11.9 µM (active) in test [2]; 68.6 µM (active) and inactive in test [5]; 43.3 µM (active) and inactive in test [7].
On to `C1COC(NC(C2CC2)C2CC2)=N1`, for which the Potency result in test [1], in test [8], in test [2], in test [3], in [4] and in test [5] was “inactive” throughout. For the same molecule, the Potency result in [6] and in test [7] was “inactive” throughout. Also, in test [9], the molecule was classed as inactive.
`NC(N)=Nc1nc(CSCC/C(N)=N/S(N)(=O)=O)cs1`: the Potency result in [1], in [2], in [3], in [4], in test [5] and in test [6] was “inactive” in each case. The Potency result in [7] is “inactive”.
For the molecule `c1cc(C(c2ccc(OCC3CO3)cc2)C(c2ccc(OCC3CO3)cc2)c2ccc(OCC3CO3)cc2)ccc1OCC1CO1` (configuration not stated), the Potency result in test [1], in test [2], in [3], in [4], in [5] and in test [6] was “inactive” each time. Moreover, the Potency result in [7] is “inactive”.
For `CC(=O)C1=C(C)[C@@H]2C[C@@]3(C1)[C@H](C)CC[C@H]3C2(C)C`, the Potency result in test [1], in test [2], in [3], in test [4], in test [5] and in test [6] was “inactive” each time. Moreover, the Potency result in test [7] was “inactive”. Moreover, in test [9], the molecule was called inactive.
On to `c1ccc2cc3c(ccc4ccccc43)cc2c1`, for which the Potency entry in [1], in [3], in test [4], in test [5], in test [6] and in test [7] was “inactive” throughout. For the same molecule, in [2], the Potency is 30.7 µM (active) and 27.3 µM (active).
Consider `C=CS(=O)(=O)O`, for which the Potency entry in [1], in test [8], in test [2], in test [3], in test [4] and in test [5] was “inactive” throughout. In addition, the Potency result in test [6] and in [7] was “inactive” throughout. In addition, the call in [9] was inactive.
Regarding `CCn1cc(C(=O)O)c(=O)c2cc(F)c(N3CCNC(C)C3)c(F)c21` (configuration not stated), the Potency result in [1], in test [2], in [3], in test [4], in test [5] and in test [6] was “inactive” each time. Further, the Potency result in [7] is “inactive”.
As to `[Cl][In]([Cl])[Cl]`, the Potency result in test [1], in [8], in test [2], in test [3], in test [5] and in [6] was “inactive” in each case.
Regarding `CN(C)c1ccc2nc3ccc(=[N+](C)C)cc-3sc2c1`, the Potency in [1] was 26.2 µM (active) and 27.3 µM (active) and 29.8 µM (active); in [2] it was 11.7 µM (active) and 10.9 µM (active) and 13.3 µM (active); in test [3] it was 11.7 µM (active) and 24.3 µM (active) and 11.9 µM (active); in [4] it was 26.2 µM (active) and 43.3 µM (active) and 29.8 µM (active); in test [5] it was 54.5 µM (active); in test [7] it was 739 nM (active) and 1.09 µM (active) and 596 nM (active). Also, in test [6], the Potency result was “inactive”.
On to `Cc1cc(Cc2cc(C)cc(C(C)(C)C)c2O)c(O)c(C(C)(C)C)c1`, for which the Potency in test [1] was 27.4 µM (active); in test [4], 43.5 µM (active); in test [5], 61.4 µM (active). The Potency entry in test [2], in test [3] and in [6] was “inactive” each time.
Turning to `c1cnc2cc3c(cc2n1)C1CNCC3C1`, the Potency entry in [1], in test [8], in [2], in [3], in [4] and in test [5] was “inactive” throughout. Besides, the Potency entry in test [6] and in test [7] was “inactive” each time. Besides, in test [9], the molecule was classed as inactive.

Values taken from PubChem BioAssay (Tox21).
